Dicer inh: blocks human Dicer maturation of pre-miR-21. actives 6% (n = 47,000). cat-ELCCA pre-miR-21 Dicer processing, chemiluminescence; active compounds read high. Q9UPY3. AID 1347074. z-score at 25 µM; in the data active = z-score above about 3, passing the limit was not always enough;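 also: plate controls were vehicle for no effect and no enzyme for full effect; higher signal means more uncleaved substrate so more Dicer inhibition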
* = called active by the depositor. Only a selection was taken, and hits are over-represented in it overall.

SMILES	Dicer inh
COc1cc(/C=N/NC(=S)Nc2ccccc2OC)ccc1O	5.12*
CCOc1cc(C2C(C#N)=C(N)Oc3c2ccc2ccccc32)ccc1O (centres undefined)	7.19*
Cc1nc(N2C(=O)c3oc4ccccc4c(=O)c3C2c2cccc(Cl)c2)sc1C (centres undefined)	0.38
CCSc1nnc2c(n1)OC(C)=Nc1ccc(Br)cc1-2	3.35*
O=C(O)CCCCCN1C(=O)c2cccc3cccc(c23)C1=O	-0.24
CCOC(=O)Cn1c(=O)c(-c2nc(-c3ccc(Cl)cc3)cs2)cn(C(C)C)c1=O	1.42
COc1ccccc1C(=O)N=S1CCN(c2ncc(C(F)(F)F)cc2Cl)CC1	-0.82
CCOC(=O)C(C(=O)C(F)(F)F)C(C)C(C(=O)OCC)C(=O)C(F)(F)F (centres undefined)	0.09
NC(=O)CSc1nnnn1-c1ccccc1	4.88*
COc1cc(C2Nc3ccc4ncccc4c3C3=C2C(=O)CC(C)(C)C3)ccc1O (centres undefined)	1
O=C(O)c1cc(-c2cccnc2)nc2ccccc12	-1.51
CCOC(=O)c1c(N)oc2c(-c3ccc(CC)cc3)c3c(C(=O)OCC)c(N)oc3cc12	0.57
COc1ccc(C2C3C(=O)N(Cc4ccccc4)C(=O)C3ON2c2ccccc2)cc1 (centres undefined)	0.46
O=C1/C(=C/c2cccs2)COC/C1=C\c1cccs1	4.16*
CCCOCC1CC2(CC(C)(c3csc(Nc4ccc(C)cc4)n3)OC2=O)C(=O)O1 (centres undefined)	1.3
Cn1c(CNC(=O)c2ccc(OC(F)(F)F)cc2)nnc1SCc1ccccc1	-1.39
Cc1[nH][nH]c(=O)c1C(c1c(C)[nH][nH]c1=O)c1c[nH]c2ccccc12	-6.84
O=C(CSc1ccc2ccccc2n1)Nc1nsc(-c2ccccc2)n1	2.14
CCn1ccnc1C(O)c1ccc(OC)cc1 (centres undefined)	0.94
CCCCSCc1nc2c(c(=O)[nH]1)C1(CCCC1)Cc1ccccc1-2	0.7
O=C(NCCCN1CCN(Cc2ccccc2)CC1)c1cn2cc(C(F)(F)F)cc(Cl)c2n1	-1.34
CNC(C)CN1c2ccccc2Sc2ccccc21 (centres undefined)	2.56
CCOc1ccc(N2C(=O)C3ON(c4ccccc4)C(c4cccnc4)C3C2=O)cc1 (centres undefined)	0.2
Clc1cc(Cl)c(N/N=C2\CCCc3occc32)c(Cl)c1	1.98
CCOC(=O)C1=NN(c2ccc(Cl)cc2)C2c3cc(OCC)c(OCC)cc3CCN12 (centres undefined)	2.18
SMILES	Dicer inh
CC1(C)c2ccccc2N2CC(=O)NC21/C=C/c1ccc(F)cc1 (centres undefined)	1.11
C#CCN1C(=O)C(O)(CC(=O)c2ccc(C)cc2C)c2ccccc21 (centres undefined)	1.64
Oc1ccc(Cl)cc1C1=NN2C(C1)c1ccccc1OC2c1cccnc1 (centres undefined)	0.4
CCOC(=O)c1sc(SCc2cccc(Cl)c2)c(S(=O)(=O)C(C)C)c1N	-0.41
CCOC(=O)Cc1nc2ccccc2o1	1.98
Cc1onc(-c2c(Cl)cccc2Cl)c1C(=O)Oc1noc2ccccc12	0.92
Cc1ccc2c(c1)-c1cc(C)nn1C(c1ccc(O)cc1O)N2 (centres undefined)	3.71*
Cc1ccc(NC(=O)c2ccsc2)cc1NS(C)(=O)=O	-2.15
CCC(Oc1ccccc1)C(=O)Nc1nc2c(s1)C(=O)CC(C)(C)C2 (centres undefined)	-1.83
OCc1ccc(-c2ccc(Cl)cc2)o1	1.17
CCOC(=O)c1cnn2c1[nH]c(=O)c1ccccc12	-1.35
CCOC(=O)c1c(-c2c(Cl)cccc2Cl)noc1N	-0.46
COc1ccccc1-c1noc(CSc2nc(N)cc(=O)[nH]2)n1	2.02
Cc1onc(-c2ccccc2)c1CNC(=O)C1CCN(c2nccc(C(F)(F)F)n2)CC1	-1.3
COc1nc(-c2ccc(C)cc2)ccc1-c1noc(-c2cccnc2)n1	3.55*
Cc1ccc2cccc(NS(=O)(=O)c3ccccc3)c2n1	-0.4
O=c1cc(-c2ccccc2)oc2ccc(-c3nn[nH]n3)cc12	0.08
Nc1nc(SCC(=O)NCCCO)nc2sc3c(c12)CCCC3	0.12
COC(=O)C1=C(C)NC2=C(C(=O)CC(C)(C)C2)C1c1cscc1C#Cc1ccccc1 (centres undefined)	1.03
O=C1/C(=C/c2ccc(F)cc2)CN(Cc2ccccc2)C/C1=C\c1ccc(F)cc1	4.18*
Cn1c(SCCS(=O)(=O)c2ccc(F)cc2)nnc1C(F)(F)F	-1.87
Cc1ccc(NC(=S)/N=C(\N)COc2ccccc2)cc1	-0.05
Cc1nc2c([nH]1)c(=O)n(C)c(=O)n2Cc1ccco1	-0.88
COc1ccc(C(OC[C@H]2O[C@@H](n3cc(C)c(=O)[nH]c3=O)CC2O)(c2ccccc2)c2ccc(OC)cc2)cc1 (some centres undefined)	-0.92
C/C=C/C(=O)N1CCN(c2ccnc3cc(Cl)ccc23)CC1	0.33
SMILES	Dicer inh
Cc1ccc2oc(C(F)(F)F)cc(=O)c2c1	3.55*
CC(C)CNC(=O)Cn1cnc2c1c(=O)n(C)c(=O)n2C	0.1
COc1ccc(-c2coc3cc(OCc4ccc(Br)cc4)cc(O)c3c2=O)cc1OC	3.88*
C=CCNc1nc2c(c(=O)n(C)c(=O)n2C)n1Cc1ccc(F)cc1	1.77
Nc1nnc(SCC(=O)N2CCc3ccccc3C2)s1	1.77
CCN(C(=O)c1c(-c2ccccc2Cl)noc1C)C(Cc1ccccc1)c1ccc(OC)cc1 (centres undefined)	-0.02

Screening data as filed in PubChem.
